According to PubChem BioAssay AID1159580 (chemical genetic matrix, 2015):
The whole screen tested about 5,500 compounds, of which about 2,000 (36%) were called active. Not shown: some 18% with an inconclusive outcome. Cut-off read from the data, not from the text of the source: active = normalized growth mostly below about 0.91 (no sharp cut-off); inconclusive = no clear call, values can overlap the other calls; inactive = mostly above about 0.92. The list shows a part of the results.

Assay: chemical genetic growth profiling, strain panel (AID 1159580);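 note: tested at 20 µM; growth read once vehicle control cultures reached saturation at 30 °C; 1 = growth at the plate median or of vehicle wells; lower values mean less growth of the strain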
Conditions: growth OD

Measured: normalized growth

CCCCOc1ccc(CC(=O)NO)cc1
active: S. cerevisiae deletion strains, locus YKR001C, strain vps1, stronger effect = lower value 0.831 | S. cerevisiae deletion strains, locus YLR262C, strain YPT6 (second series), stronger effect = lower value 0.847
inactive: S. cerevisiae deletion strains, locus YJR043C, strain POL32, stronger effect = lower value 0.968 | S. cerevisiae deletion strains, locus YJR066W, strain TOR1, stronger effect = lower value 0.976 | S. cerevisiae deletion strains, locus YJR075W, strain HOC1, stronger effect = lower value 0.977 | S. cerevisiae deletion strains, locus YKL009W, strain mrt4, stronger effect = lower value 1.01 | S. cerevisiae deletion strains, locus YKL068W, stronger effect = lower value 0.999 | S. cerevisiae deletion strains, locus YKL085W, strain MDH1 (second series), stronger effect = lower value 0.998 | S. cerevisiae deletion strains, locus YKL085W, strain MDH1, stronger effect = lower value 0.998 | S. cerevisiae deletion strains, locus YKL160W, strain elf1, stronger effect = lower value 0.984 | S. cerevisiae deletion strains, locus YKL190W, strain CNB1, stronger effect = lower value 0.994 | S. cerevisiae deletion strains, locus YKR026C, strain gcn3, stronger effect = lower value 0.991 | S. cerevisiae deletion strains, locus YKR091W, strain srl3, stronger effect = lower value 0.996 | S. cerevisiae deletion strains, locus YLL001W, strain dnm1, stronger effect = lower value 0.986 | S. cerevisiae deletion strains, locus YLL026W, stronger effect = lower value 0.981 | S. cerevisiae deletion strains, locus YLL041C, strain sdh2, stronger effect = lower value 0.985 | S. cerevisiae deletion strains, locus YLR027C, strain aat2, stronger effect = lower value 0.97 | S. cerevisiae deletion strains, locus YLR039C, strain RIC1, stronger effect = lower value 0.731 | S. cerevisiae deletion strains, locus YLR058C, strain SHM2, stronger effect = lower value 1 | S. cerevisiae deletion strains, locus YLR102C, strain apc9, stronger effect = lower value 1.01 | S. cerevisiae deletion strains, locus YLR113W, strain HOG1, stronger effect = lower value 0.963 | S. cerevisiae deletion strains, locus YLR221C, strain rsa3, stronger effect = lower value 0.963 | S. cerevisiae deletion strains, locus YLR258W, strain gsy2, stronger effect = lower value 0.984 | S. cerevisiae deletion strains, locus YLR262C, strain YPT6, stronger effect = lower value 0.738 | S. cerevisiae deletion strains, locus YLR268W, strain sec22, stronger effect = lower value 0.983 | S. cerevisiae deletion strains, locus YLR320W, strain mms22, stronger effect = lower value 0.958 | S. cerevisiae deletion strains, locus YLR330W, strain CHS5, stronger effect = lower value 0.988 | S. cerevisiae deletion strains, locus YLR342W, strain FKS1 (second series), stronger effect = lower value 1.01 | S. cerevisiae deletion strains, locus YLR342W, strain FKS1, stronger effect = lower value 1.01 | S. cerevisiae deletion strains, locus YLR357W, strain rsc2, stronger effect = lower value 1 | S. cerevisiae deletion strains, locus YLR370C, strain arc18, stronger effect = lower value 0.989 | S. cerevisiae deletion strains, locus YLR371W, strain rom2, stronger effect = lower value 0.999 | S. cerevisiae deletion strains, locus YLR384C, strain iki3, stronger effect = lower value 0.991 | S. cerevisiae deletion strains, locus YLR418C, strain cdc73, stronger effect = lower value 0.921 | S. cerevisiae deletion strains, locus YML016C, strain PPZ1, stronger effect = lower value 1 | S. cerevisiae deletion strains, locus YML032C, strain rad52, stronger effect = lower value 0.997 | S. cerevisiae deletion strains, locus YML120C, strain ndi1, stronger effect = lower value 0.991 | S. cerevisiae deletion strains, locus YML124C, strain tub3, stronger effect = lower value 1 | S. cerevisiae deletion strains, locus YMR058W, strain fet3, stronger effect = lower value 0.969 | S. cerevisiae deletion strains, locus YMR078C, strain ctf18, stronger effect = lower value 1 | S. cerevisiae deletion strains, locus YMR125W, strain sto1, stronger effect = lower value 0.997 | S. cerevisiae deletion strains, locus YMR129W, stronger effect = lower value 0.996 | S. cerevisiae deletion strains, locus YMR205C, strain PFK2, stronger effect = lower value 0.984 | S. cerevisiae deletion strains, locus YMR223W, strain ubp8, stronger effect = lower value 1 | S. cerevisiae deletion strains, locus YMR231W, strain pep5, stronger effect = lower value 1 | S. cerevisiae deletion strains, locus YMR307W, strain GAS1, stronger effect = lower value 0.998 | S. cerevisiae deletion strains, locus YNL067W, strain RPL9B, stronger effect = lower value 0.976 | S. cerevisiae deletion strains, locus YNL071W, strain lat1, stronger effect = lower value 0.992 | S. cerevisiae deletion strains, locus YNL183C, strain NPR1, stronger effect = lower value 0.97 | S. cerevisiae deletion strains, locus YNL209W, strain ssb2, stronger effect = lower value 1.01 | S. cerevisiae deletion strains, locus YNL233W, strain BNI4, stronger effect = lower value 0.966 | S. cerevisiae deletion strains, locus YNL248C, strain rpa49, stronger effect = lower value 0.968 | S. cerevisiae deletion strains, locus YNL250W, strain rad50, stronger effect = lower value 1 | S. cerevisiae deletion strains, locus YNL271C, strain bni1, stronger effect = lower value 1.01 | S. cerevisiae deletion strains, locus YNL298W, strain CLA4, stronger effect = lower value 1.01 | S. cerevisiae deletion strains, locus YNL307C, strain MCK1, stronger effect = lower value 0.999 | S. cerevisiae deletion strains, locus YNL322C, strain KRE1 (second series), stronger effect = lower value 0.997 | S. cerevisiae deletion strains, locus YNR049C, strain mso1, stronger effect = lower value 0.995 | S. cerevisiae deletion strains, locus YNR052C, strain pop2, stronger effect = lower value 1.01 | S. cerevisiae deletion strains, locus YOL006C, strain TOP1, stronger effect = lower value 0.887 | S. cerevisiae deletion strains, locus YOL012C, strain htz1 1.47 | S. cerevisiae deletion strains, locus YOL147C, strain pex11, stronger effect = lower value 1 | S. cerevisiae deletion strains, locus YOR001W, strain rrp6, stronger effect = lower value 1.01 | S. cerevisiae deletion strains, locus YOR061W, strain CKA2, stronger effect = lower value 0.985 | S. cerevisiae deletion strains, locus YOR069W, strain VPS5, stronger effect = lower value 0.997 | S. cerevisiae deletion strains, locus YOR070C, strain gyp1, stronger effect = lower value 0.999 | S. cerevisiae deletion strains, locus YOR080W, strain dia2, stronger effect = lower value 0.995 | S. cerevisiae deletion strains, locus YOR083W, strain WHI5, stronger effect = lower value 0.982 | S. cerevisiae deletion strains, locus YOR106W, strain vam3, stronger effect = lower value 0.971 | S. cerevisiae deletion strains, locus YOR136W, strain idh2, stronger effect = lower value 1.01 | S. cerevisiae deletion strains, locus YOR144C, strain elg1, stronger effect = lower value 1 | S. cerevisiae deletion strains, locus YOR184W, strain ser1, stronger effect = lower value 0.999 | S. cerevisiae deletion strains, locus YOR231W, strain MKK1, stronger effect = lower value 1 | S. cerevisiae deletion strains, locus YOR265W, strain rbl2, stronger effect = lower value 0.997 | S. cerevisiae deletion strains, locus YOR270C, strain vph1, stronger effect = lower value 0.989 | S. cerevisiae deletion strains, locus YOR290C, strain snf2, stronger effect = lower value 0.989 | S. cerevisiae deletion strains, locus YOR316C, strain cot1, stronger effect = lower value 1.01 | S. cerevisiae deletion strains, locus YPL051W, strain arl3, stronger effect = lower value 0.961 | S. cerevisiae deletion strains, locus YPL078C, strain atp4, stronger effect = lower value 1 | S. cerevisiae deletion strains, locus YPL106C, strain sse1, stronger effect = lower value 1.08 | S. cerevisiae deletion strains, locus YPL240C, strain hsp82, stronger effect = lower value 1 | S. cerevisiae deletion strains, locus YPL241C, strain CIN2, stronger effect = lower value 0.994 | S. cerevisiae deletion strains, locus YPL256C, strain CLN2, stronger effect = lower value 1.02 | S. cerevisiae deletion strains, locus YPR119W, strain clb2, stronger effect = lower value 1.01 | S. cerevisiae deletion strains, locus YPR141C, strain kar3, stronger effect = lower value 1 | S. cerevisiae deletion strains, locus YPR163C, strain tif3, stronger effect = lower value 1.01 | S. cerevisiae deletion strains, locus YPR167C, strain met16, stronger effect = lower value 1.01 | S. cerevisiae deletion strains, strain wtn01, stronger effect = lower value 0.988 | S. cerevisiae strains, strain wild type, stronger effect = lower value 0.992
